3CLpro inhibitor = SARS-CoV 3CLpro protease inhibition | P0C6X7 | recombinant SARS-CoV 3CLpro, quenched FRET peptide cleavage | inhibition, % at 6 µM | actives 0.14% (n = 290,000); in the data active means inhibition above about 12%
GDH-TPI counter-1 = GDH-TPI coupled enzyme inhibition counter-screen; GDH-TPI coupled enzyme counterscreen, NADH absorbance; inhibition, % at 4.8 µM; actives 1.2% (n = 360,000); AID 588335; in the data active means inhibition above about 30%
Mtb BioA inh = blocks M. tuberculosis BioA enzyme activity; purified M. tuberculosis BioA enzyme, plate reader; inhibition, % at 9.99 µM; actives 0.096% (n = 360,000); in the data active means inhibition above about 40%
FadD28 binding = inhibitors of Mycobacterium tuberculosis FadD28 bisubstrate binding; inhibition, % at 12.5 µM; actives 0.22% (n = 360,000); FadD28 bisubstrate probe binding, fluorescence polarization; in the data active means inhibition above about 8.5%, passing the limit was not always enough
Mtb FBA inh = inhibits M. tuberculosis FBA enzyme; inhibition, % at 1 µM; AID 588726; purified M. tuberculosis FBA, fluorescence read-out; actives 2.3% (n = 360,000)
Target sequence (P9WQA3 whole entry, looked up): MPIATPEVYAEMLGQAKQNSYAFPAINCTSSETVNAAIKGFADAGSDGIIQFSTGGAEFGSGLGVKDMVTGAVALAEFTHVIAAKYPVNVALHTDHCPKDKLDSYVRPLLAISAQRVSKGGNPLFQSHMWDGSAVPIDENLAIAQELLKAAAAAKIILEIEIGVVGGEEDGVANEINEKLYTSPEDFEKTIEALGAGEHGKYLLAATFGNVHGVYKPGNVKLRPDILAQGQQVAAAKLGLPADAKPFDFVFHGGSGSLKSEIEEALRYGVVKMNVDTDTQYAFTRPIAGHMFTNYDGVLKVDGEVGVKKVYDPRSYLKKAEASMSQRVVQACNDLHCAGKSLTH
Mtb FBA confirm = confirmation of M. tuberculosis fructose-bisphosphate aldolase inhibitors | shares compounds with Mtb FBA inh | purified M. tuberculosis FBA, fluorescence read-out | inhibition, % at 1 µM | actives 78% (n = 5,600) | AID 651616
GDH-TPI counter-2 = counter-screen for M. tuberculosis FBA inhibitors: GDH-TPI coupled enzyme inhibition; shares compounds with Mtb FBA inh; GDH-TPI coupled enzyme counterscreen, fluorescence; inhibition, % at 1 µM; actives 81% (n = 5,600); AID 652141; in the data active means inhibition above about 10%
Of the large screens only hits and unclear results are named; the others gave an inactive call (follow-up assays come after a bar, where shown). Only some compounds are listed: those with a hit (about 3.1% of all), similar ones and a draw of the others. Unless noted, no stated cut-off is given here; in the data, active means inhibition above about 27%; inactive means the rest.

CCCn1nnnc1NCc1c(F)cccc1Cl	Mtb FBA inh 68 (no result: Mtb BioA inh) | Mtb FBA confirm inactive | GDH-TPI counter-2 inactive
COc1cccc(/C=C/C(=O)OCC(=O)NCCNC(=O)COC(=O)/C=C/c2cccc(OC)c2)c1	none (no result: 3CLpro inhibitor)
COc1cc(OC)cc(C(=O)N2CCCC(c3nc(-c4ccc(C)o4)no3)C2)c1 (configuration not stated)	Mtb FBA inh 31.2 | Mtb FBA confirm inactive | GDH-TPI counter-2 inactive
CO[C@H]1CN(C)C(=O)c2ccc(NC(=O)c3cnccn3)cc2OC[C@@H](C)N(C)C[C@H]1C	none (no result: 3CLpro inhibitor, GDH-TPI counter-1, FadD28 binding, Mtb FBA inh)
O=c1[nH]c2ccccc2nc1N1CCOCC1	none
COc1ccc(C(=O)N/N=C/c2ccc(N(C)c3ccccc3)cc2)cc1	Mtb FBA inh 41 (no result: 3CLpro inhibitor) | Mtb FBA confirm 109 | GDH-TPI counter-2 99
COc1ccc(S(=O)(=O)Cc2ccc(C(=O)NCc3ccco3)o2)cc1	none
CCc1c(C)c2ccc(OCC(=O)NCC3CCC(C(=O)O)CC3)cc2oc1=O (configuration not stated)	Mtb FBA inh 79 | Mtb FBA confirm 56 | GDH-TPI counter-2 36
O=[N+]([O-])c1ccc2c(c1)S(=O)c1ccccc1-2 (configuration not stated)	Mtb FBA inh 27.1 | Mtb FBA confirm 146.6 | GDH-TPI counter-2 109.9
COc1ccc(C2OC34CCCCC3C(C#N)(C#N)C2(C#N)C(=N)O4)cc1 (configuration not stated)	Mtb FBA inh 39 | Mtb FBA confirm 80 | GDH-TPI counter-2 67
Cc1cc(C)c2c(N=NN3CCCCC3)[nH]nc2n1	none (no result: Mtb BioA inh)
CCC(=O)N(C)C[C@H]1Oc2cc(-c3ccc(C#N)cc3)ccc2S(=O)(=O)N([C@@H](C)CO)C[C@H]1C	none (no result: 3CLpro inhibitor, GDH-TPI counter-1, FadD28 binding, Mtb FBA inh)
CCOC(=O)CCc1c(C)c2ccc(OCC(=O)OC(C)C)cc2oc1=O	Mtb FBA inh 66.7 | Mtb FBA confirm 54.1 | GDH-TPI counter-2 41.4
N#Cc1nc(-c2ccco2)oc1NCc1ccco1	Mtb FBA inh 40 | Mtb FBA confirm 172 | GDH-TPI counter-2 176
O=C(O)c1ccc2c(=O)n3c(nc2c1)/C(=C/c1ccc(C(F)(F)F)cc1)CC3	Mtb FBA inh 27.8 (no result: FadD28 binding) | Mtb FBA confirm 45.7 | GDH-TPI counter-2 33.5
Cc1ccccc1S(=O)(=O)c1cc2ccccc2nc1N	Mtb FBA inh 46 | Mtb FBA confirm active | GDH-TPI counter-2 active
FC(F)(F)c1cc(-c2ccco2)nc2ncnn12	Mtb FBA inh 27 | Mtb FBA confirm 75 | GDH-TPI counter-2 57
CN(C)CCCn1c2c3ccccc3ccc2c2oc(=O)c3ccccc3c21	Mtb FBA inh 27 (no result: 3CLpro inhibitor, Mtb BioA inh) | Mtb FBA confirm active | GDH-TPI counter-2 active
O=C(CN1CCOCC1)NC[C@@H]1N[C@@H](CO)[C@H]1c1ccc(-c2ccccc2)cc1	none (no result: 3CLpro inhibitor, GDH-TPI counter-1, FadD28 binding, Mtb FBA inh)
C[C@@H]1CN([C@@H](C)CO)C(=O)c2cc(C#Cc3ccccc3F)cnc2O[C@@H]1CN(C)C(=O)C1CCC1	none (no result: 3CLpro inhibitor, GDH-TPI counter-1, FadD28 binding, Mtb FBA inh)
CO[C@@H]1CN(C)C(=O)c2cc(NS(=O)(=O)c3cn(C)cn3)ccc2OC[C@H](C)N(Cc2cccc(F)c2)C[C@@H]1C	none (no result: 3CLpro inhibitor, GDH-TPI counter-1, FadD28 binding, Mtb FBA inh)
O=C(Nc1ccc(F)cc1)N1C[C@H]2[C@@H](c3ccccc31)[C@H](CO)N2C(=O)c1ccccc1F	none (no result: 3CLpro inhibitor, GDH-TPI counter-1, FadD28 binding, Mtb FBA inh)
CCSc1nc(-c2ccc(OC)cc2)ccc1C#N	Mtb FBA inh 42 | Mtb FBA confirm 84 | GDH-TPI counter-2 80
O=C(Cc1ccccc1)N1C[C@@H]2[C@H](c3ccccc31)[C@H](CO)N2C(=O)c1cccc(F)c1	none (no result: 3CLpro inhibitor, GDH-TPI counter-1, FadD28 binding, Mtb FBA inh)
CCN(CC)Cc1c(O)ccc2occ(C(=O)c3ccccc3)c12	none
COc1ccc(-c2nc3n(c(=O)c2C#N)CCS3)cc1	Mtb FBA inh 28 (no result: Mtb BioA inh) | Mtb FBA confirm 32 | GDH-TPI counter-2 28
CCOC(=O)Nc1nnc(/C=C/c2ccc(OC)cc2)s1	GDH-TPI counter-1 36.0, Mtb FBA inh 33.2 (no result: Mtb BioA inh) | Mtb FBA confirm inactive | GDH-TPI counter-2 inactive
O=C(COC(=O)[C@@H]1CCCN1C(=O)c1cccs1)NCCc1ccccc1	Mtb FBA inh 27 | Mtb FBA confirm inactive | GDH-TPI counter-2 inactive
CCC(=O)Nc1ccc2c(c1)C(=O)N(C)C[C@@H](OC)[C@H](C)CN(Cc1ccccc1)[C@@H](C)CO2	none (no result: 3CLpro inhibitor, GDH-TPI counter-1, FadD28 binding, Mtb FBA inh)
O=C(C[C@@H]1C[C@H]2c3cc(NS(=O)(=O)c4ccccc4)ccc3O[C@H]2[C@H](CO)O1)N1CCCCC1	none (no result: 3CLpro inhibitor, GDH-TPI counter-1, FadD28 binding, Mtb FBA inh)
O=C(Nc1ccc([N+](=O)[O-])cn1)c1ccc(Br)o1	Mtb FBA inh 95 | Mtb FBA confirm inactive | GDH-TPI counter-2 inactive
CCC(=O)N1C[C@H]2[C@@H](c3ccccc31)[C@@H](CO)N2C(=O)Nc1ccccc1	none (no result: 3CLpro inhibitor, GDH-TPI counter-1, FadD28 binding, Mtb FBA inh)
O=C(Nc1cccc(-c2csc(Nc3ccccc3)n2)c1)c1cc([N+](=O)[O-])cc(C(F)(F)F)c1	none
N#Cc1ccccc1OCC(=O)OCC(=O)N1CCN(C(=O)c2ccco2)CC1	Mtb FBA inh 73.9 (no result: Mtb BioA inh) | Mtb FBA confirm 170.5 | GDH-TPI counter-2 147.1
C1CCCN(c2nc3nonc3nc2N2CCCCCC2)CC1	none (no result: Mtb BioA inh)
O=C(c1ccco1)N1CCN(C(=O)c2cc(-c3ccccc3)nc3ccccc23)CC1	none
COCC(=O)N(C)C[C@H]1Oc2ncc(C#C[C@H](C)O)cc2C(=O)N([C@@H](C)CO)C[C@@H]1C	none (no result: 3CLpro inhibitor, GDH-TPI counter-1, FadD28 binding, Mtb FBA inh)
Cc1cc(/C=C(/C#N)C(=O)O)c(C)n1CCC(C)C	none (no result: Mtb BioA inh)
CC(=O)COc1ccc2c3c(c(=O)oc2c1)CCCC3	Mtb FBA inh 70 | Mtb FBA confirm 33 | GDH-TPI counter-2 35
CCC(=O)N(C)C[C@@H]1Oc2cc(C#CC3CCCCC3)ccc2S(=O)(=O)N([C@@H](C)CO)C[C@@H]1C	none (no result: 3CLpro inhibitor, GDH-TPI counter-1, FadD28 binding, Mtb FBA inh)
CN1c2ccc(Br)cc2[C@@H]2[C@@H](CCN2S(=O)(=O)c2cccc(F)c2)[C@H]1CO	none (no result: 3CLpro inhibitor, GDH-TPI counter-1, FadD28 binding, Mtb FBA inh)
CCCCN(CC)CCNC(=O)c1cc2c(-c3ccc(Cl)cc3)nn(C)c2s1	Mtb FBA inh 77 | Mtb FBA confirm inactive | GDH-TPI counter-2 inactive
CO[C@H]1CN(C)C(=O)c2ccc(NC(=O)C3CCOCC3)cc2OC[C@@H](C)N(C)C[C@H]1C	none (no result: 3CLpro inhibitor, GDH-TPI counter-1, FadD28 binding, Mtb FBA inh)
CN(C)c1ccc(/C=N/NC(=O)c2ccccc2)cc1	none
CN(C)/C=N/c1nc2nccc(-c3ccc(Cl)cc3)n2n1	Mtb FBA inh 72 (no result: Mtb BioA inh) | Mtb FBA confirm inactive | GDH-TPI counter-2 inactive

High-throughput results from PubChem.
